This is part of a sample that, as a whole, favours compounds with a hit. Of some 79,000 tested, about 15% had one in any assay. A number with no mark means an inactive call. Activity calls are given as the source filed them. No stated cut-off is given here; in the data, active means growth inhibition above about 70%; inactive means the rest.
Tests used:
[1] = NCI Yeast Anticancer Drug Screen. Data for the rad50 strain (AID 155);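 further: 0% = growth of vehicle-only cultures of the same strain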; settings: S. cerevisiae rad50 strain growth inhibition, active compounds read high
Method in brief: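 A DNA repair-deficient yeast mutant serves as the test organism; compound-induced growth inhibition is calculated against vehicle-treated cells.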

[2] = NCI Yeast Anticancer Drug Screen. Data for the mec2-1 strain (AID 157); settings: S. cerevisiae mec2-1 strain, active compounds read high
Method in brief: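 Compounds were applied to mec2-1 yeast cells. Their growth was then compared with that of vehicle-treated cultures to give growth inhibition.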

[3] = NCI Yeast Anticancer Drug Screen. Data for the sgs1 mgt1 strain (AID 161);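 further: 0% = growth of cultures given vehicle only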; settings: S. cerevisiae sgs1 mgt1 strain, active compounds read high
Method in brief: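 Percent growth inhibition was derived by comparing compound-exposed mutant yeast with vehicle-exposed cultures. The strain carries alterations in DNA damage repair.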

[4] = NCI Yeast Anticancer Drug Screen. Data for the cln2 rad14 strain (AID 165);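 further: 0% = growth equal to vehicle treated cultures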; settings: S. cerevisiae cln2 rad14 strain, active compounds read high
Method in brief: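 Strain: cln2 rad14 yeast, altered in cell cycle control and DNA damage repair. Read-out: growth inhibition vs vehicle.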

[5] = NCI Yeast Anticancer Drug Screen. Data for the bub3 strain (AID 167); settings: S. cerevisiae bub3 mutant strain, active compounds read high
Method in brief: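 Inhibition values come from growth of compound-treated mutant yeast normalised to vehicle-treated controls.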

[6] = NCI Yeast Anticancer Drug Screen. Data for the mlh1 rad18 strain (AID 175); settings: S. cerevisiae mlh1 rad18 strain growth inhibition, active compounds read high
Method in brief: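 A repair-deficient yeast strain is exposed to test compound, and growth is scored relative to vehicle-treated controls.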

[7] = at 5.0 µM (retest, dose inferred, filed as 0.5)
[8] = at 50.0 µM (retest, dose inferred, filed as 5.0)

SMILES | growth inhibition [1, 7] | growth inhibition [1, 8] | growth inhibition ([1]; at 50.0 µM) | growth inhibition [2, 7] | growth inhibition [2, 8] | growth inhibition ([2]; at 50.0 µM) | growth inhibition [3, 7] | growth inhibition [3, 8] | growth inhibition ([3]; at 50.0 µM) | growth inhibition [4, 7] | growth inhibition [4, 8] | growth inhibition ([4]; at 50.0 µM) | growth inhibition [5, 7] | growth inhibition [5, 8] | growth inhibition ([5]; at 50.0 µM) | growth inhibition [6, 7] | growth inhibition [6, 8] | growth inhibition ([6]; at 50.0 µM)
Cc1cc(Br)c(NC(=O)CBr)cc1C | -1% | 95% (active) | 42.3% | -3% | 97% (active) | 73.3% (active) | -1% | 97% (active) | 72% (active) | -2% | 94% (active) | 46.9% | -1% | 96% (active) | 40.5% | -2% | 96% (active) | 81.5% (active)
C=CC(=O)N1C/C(=C\c2ccc(F)cc2)C(=O)/C(=C/c2ccc(F)cc2)C1 | 21% | 75% (active) | 52% | 14% | 77% (active) | 26.1% | 14% | 88% (active) | 90.2% (active) | 19% | 81% (active) | 78.5% (active) | 21% | 94% (active) | 88.6% (active) | 18% | 91% (active) | 88.1% (active)
CCCNC(=S)N/N=C(/C)c1nccc2ccccc12 | 9% | 86% (active) | 38.1% | 4% | 98% (active) | 20.4% | 7% | 88% (active) | 70% (active) | -8% | 7% | 17.9% | 0% | 78% (active) | 14.8% | 3% | 93% (active) | 29.4%
CC(NNC(=S)N1CCCCCC1)c1cccnn1 (configuration not stated) | 99% (active) | 99% (active) | 89% (active) | 98% (active) | 99% (active) | 93% (active) | 97% (active) | 99% (active) | 89.2% (active) | 98% (active) | 99% (active) | 90.5% (active) | 98% (active) | 99% (active) | 91.6% (active) | 99% (active) | 99% (active) | 85% (active)
N=C1C(=O)c2ccccc2-c2ccccc21 | -93% | 97% (active) | 96.3% (active) | -25% | 99% (active) | 96.3% (active) | -35% | 98% (active) | 97.3% (active) | -75% | 98% (active) | 91.3% (active) | -20% | 97% (active) | 97% (active) | -86% | 97% (active) | 95.7% (active)
CCOP(=O)(OCC)C(NC(=O)OCC(Cl)(Cl)Cl)n1nnc(C(=O)OC)c1C(=O)OC (configuration not stated) | -7% | 79% (active) | -8.8% | -4% | 46% | 4.15% | -6% | 89% (active) | 10.6% | -3% | 69% | 36.4% | -1% | 92% (active) | -0.7% | -1% | 70% (active) | -1.15%
O/N=C(/CCc1ccccc1)c1ccccc1 | 7% | 84% (active) | 97.1% (active) | 2% | 70% (active) | 97% (active) | 5% | 76% (active) | 97.2% (active) | -2% | 56% | 93.2% (active) | -2% | 71% (active) | 95.7% (active) | 2% | 71% (active) | 97.2% (active)
NC(=O)Nc1cc(=O)[nH]c(=S)[nH]1 | -2% | -2% | 6.9% | 4% | -1% | 8.65% | 0% | 0% | -9.9% | -1% | -5% | 5.05% | -1% | -4% | 42.4% | -3% | -2% | -23.1%
Cc1ccc([Si](O)(c2ccc(C)cc2)c2ccc(C)cc2)cc1 | 85% (active) | 92% (active) | 95.2% (active) | 78% (active) | 94% (active) | 93% (active) | 71% (active) | -27% | 93.5% (active) | 67% | 90% (active) | 93.6% (active) | 75% (active) | 92% (active) | 86.3% (active) | 84% (active) | 93% (active) | 94.4% (active)
C=CCOc1ccccc1C(=O)OC | 3% | 0% | -4.6% | 6% | -4% | 7.9% | -1% | -5% | 7.2% | 5% | -4% | 30.9% | -3% | -10% | -2.45% | 3% | -1% | 0.3%
CCC1([N+](=O)[O-])COC(c2ccc3c(c2)OCO3)OC1 (configuration not stated) | -9% | -11% | -1.7% | -14% | -1% | -3.15% | -1% | -47% | 11.7% | 10% | 21% | -1.9% | 14% | -23% | 3.35% | -18% | -6% | 4.45%
COC(=O)c1c(C(N)=O)c(C)n(NC(=O)Nc2ccccc2)c1C | 25% | 93% (active) | 96.2% (active) | 24% | 95% (active) | 85.1% (active) | 41% | 94% (active) | 95% (active) | 32% | 91% (active) | 81.4% (active) | 37% | 92% (active) | 86.2% (active) | 63% | 95% (active) | 87.8% (active)
CCOC1(OCC)Cc2nc3ccccc3cc21 | 4% | 94% (active) | 96.7% (active) | -2% | 96% (active) | 96.8% (active) | 2% | 96% (active) | 95.5% (active) | 0% | 91% (active) | 92.5% (active) | -2% | 93% (active) | 96.7% (active) | 3% | 95% (active) | 97.2% (active)
Nc1ccccc1C(=O)/C=C/c1ccccc1 | 19% | 73% (active) | 98.8% (active) | 4% | 57% | 99% (active) | -2% | 70% (active) | 94.6% (active) | -23% | 27% | 80.1% (active) | 11% | 73% (active) | 99.2% (active) | 21% | 84% (active) | 96.8% (active)
C/C(CCn1[nH]c(=O)ccc1=O)=N\Nc1ccc([N+](=O)[O-])cc1[N+](=O)[O-] | 44% | 97% (active) | 67.3% | 20% | 98% (active) | -0.6% | 27% | 98% (active) | 19.6% | 23% | 81% (active) | 24.4% | 32% | 98% (active) | 25.9% | 45% | 98% (active) | 73.2% (active)
C/C(=N\NC(=S)NC12CC3CC(CC(C3)C1)C2)c1ccccn1 | 5% | 95% (active) | 97% (active) | 3% | 97% (active) | 97.9% (active) | 6% | 98% (active) | 98% (active) | -5% | 93% (active) | 94.7% (active) | 0% | 97% (active) | 97.1% (active) | -7% | 97% (active) | 97.3% (active)
CCCN(CCC)CC(O)c1ccc2ccc3ccc(Cl)cc3c2c1 (configuration not stated) | 20% | 98% (active) | 99.8% (active) | 18% | 98% (active) | 99.8% (active) | 39% | 99% (active) | 99.8% (active) | 29% | 98% (active) | 99.6% (active) | 38% | 98% (active) | 99.5% (active) | 27% | 99% (active) | 99.8% (active)
C=CCOCCC(=O)OCC=C | 0% | -2% | 7% | 1% | 0% | 40.4% | 1% | -1% | 15.9% | -1% | 0% | 72.2% (active) | -2% | -1% | 67.4% | -1% | -1% | 70.8% (active)
O=c1ccc2ccc(Cl)cc2[nH]1 | -9% | 1% | -27.9% | -5% | 16% | -5.9% | -5% | -8% | 8.05% | 17% | 17% | 50% | 4% | 1% | -10.3% | 9% | 20% | 4.8%

Source: PubChem BioAssay (NCI)
